# Columns and labels:
# Experiment in all cases: PBM binding z-score (relative to random genomic background probes); higher = stronger binding; sequences stand for … in GC…GCGATTGACAGCGTAGAATGAAGG
# [1] = tested on: FXR:RXRa (NR concentration 270 nM, RXRa partner concentration 90 nM)
# Procedure, shortened: (§1)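 Ligand-free nuclear receptor dimers were bound for 1 h to custom Agilent 4×180K protein-binding microarrays. Detection used antibodies against each partner (one per run). Binding z-scores rest on regression-normalized fluorescence, with random background probes as the reference.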
# [2] = tested on: LXRa:RXRa (NR concentration 270 nM, RXRa partner concentration 90 nM)
# Procedure, shortened: as §1
# [3] = tested on: LXRa homodimer (NR concentration 270 nM)
# Procedure, shortened: as §1
# [4] = tested on: LXRb:RXRa (NR concentration 270 nM, RXRa partner concentration 90 nM)
# Procedure, shortened: as §1
# [5] = tested on: LXRb homodimer (NR concentration 270 nM)
# Procedure, shortened: as §1
# [6] = tested on: PPARa:RXRa (NR concentration 270 nM, RXRa partner concentration 90 nM)
# Procedure, shortened: as §1
# [7] = tested on: PPARg:RXRa (NR concentration 180 nM, RXRa partner concentration 90 nM)
# Procedure, shortened: as §1
# [8] = tested on: PPARg:RXRa 270nM:90nM, anti-RXR (NR concentration 270 nM, RXRa partner concentration 90 nM)
# Procedure, shortened: as §1
# [9] = tested on: PPARg:RXRa 30nM:10nM, anti-RXR (NR concentration 30 nM, RXRa partner concentration 10 nM)
# Procedure, shortened: as §1
# [10] = tested on: PPARg:RXRa 90nM:30nM, anti-RXR (NR concentration 90 nM, RXRa partner concentration 30 nM)
# Procedure, shortened: as §1
# [11] = tested on: PPARg:RXRa DBDmut IVT, anti-RXR (DBD mutation: RXRa K156A/R161A, NR concentration 270 nM, RXRa partner concentration 90 nM)
# Procedure, shortened: as §1
# [12] = tested on: PPARg:RXRa IVT, anti-PPARg (NR concentration 270 nM, RXRa partner concentration 90 nM)
# Procedure, shortened: as §1
# [13] = tested on: PPARg DBDmut:RXRa IVT, anti-PPARg (DBD mutation: PPARg1 K132A/R137A, NR concentration 270 nM, RXRa partner concentration 90 nM)
# Procedure, shortened: as §1
# [14] = tested on: PPARg DBDmut IVT, anti-PPARg (DBD mutation: PPARg1 K132A/R137A, NR concentration 270 nM)
# Procedure, shortened: as §1
# [15] = tested on: PPARg homodimer (NR concentration 180 nM)
# Procedure, shortened: as §1
# [16] = tested on: PXR:RXRa (NR concentration 270 nM, RXRa partner concentration 90 nM)
# Procedure, shortened: as §1
# [17] = tested on: PXR homodimer (NR concentration 270 nM)
# Procedure, shortened: as §1
# [18] = tested on: RARa:RXR (NR concentration 270 nM, RXRa partner concentration 90 nM)
# Procedure, shortened: as §1
# [19] = tested on: RARa homodimer (NR concentration 270 nM)
# Procedure, shortened: as §1
# [20] = tested on: RARb:RXRa (NR concentration 270 nM, RXRa partner concentration 90 nM)
# Procedure, shortened: as §1
Sequence,PBM binding z-score [1],PBM binding z-score [2],PBM binding z-score [3],PBM binding z-score [4],PBM binding z-score [5],PBM binding z-score [6],PBM binding z-score [7],PBM binding z-score [8],PBM binding z-score [9],PBM binding z-score [10],PBM binding z-score [11],PBM binding z-score [12],PBM binding z-score [13],PBM binding z-score [14],PBM binding z-score [15],PBM binding z-score [16],PBM binding z-score [17],PBM binding z-score [18],PBM binding z-score [19],PBM binding z-score [20]
CGAACCAGGTCAAGGACAGTGAATCTCCGCACGC,4.75,2.98,0.32,2.36,-0.00984,4.52,4.96,4.26,1.28,3.31,4.75,5.44,0.626,1.5,2.06,2.01,0.853,3,0.303,4.04
TCAGACAGATGAAGGTAACTCAGGTACGCAGTCG,0.719,0.98,-0.272,0.763,-0.545,0.832,0.832,2.06,4.27,3.3,2.29,0.179,-0.273,-0.478,0.326,0.521,0.216,0.684,0.265,0.227
AGAATGAGGTTACCAAAGATCTGGGAAACGCTTG,1.57,2.23,-0.414,1.23,-0.401,3.4,2.74,2.37,0.756,1.91,3.41,3.25,0.193,0.0654,0.163,0.907,-0.203,1.77,-0.536,1.98
GCTCGGAGGACAAGGTCTGAGCTTTGTCCGTAGA,-0.67,-0.493,-0.867,-0.602,-1.01,-0.36,-1.05,-0.462,-1.11,-1,-0.275,-0.493,-0.968,-1.01,-0.929,-0.656,-0.919,-0.399,-1.72,0.963
TCTCGTTGGTCAAAGGTCACACACTCGAAATGCG,6.33,5.68,4.45,5.88,2.23,6.57,9.51,8.55,7.87,9.27,2.72,5.29,0.705,2.09,5.26,5.86,2.2,7.31,3.39,5.27
ATCTCTAGGTAAGGATAGTTCAGTGAATGCAAAT,0.343,0.874,0.613,0.271,0.693,0.427,0.279,0.182,0.215,0.134,1.23,1.1,0.846,0.942,0.983,0.619,0.997,0.17,1.04,0.741
CAAACTAGGTCAAAGGACAAAGTCGAGCCAACCA,4.29,3.41,0.833,2.68,0.636,5.81,10.2,8.77,8.72,9.77,8.09,8.38,2.59,0.234,1.32,1.72,0.313,3.01,0.239,4.03
GCAGACAGGTGAAACGCAGGTAACGCAGGGTGGC,-0.151,-0.229,-0.631,-0.357,-1.09,0.749,0.665,-0.038,-0.74,-0.0828,0.691,0.737,-0.603,-0.805,-0.678,-0.552,-0.857,0.395,-0.862,0.76
TGAATGAGGGTAAAGATCAGGGAACGTGGCGTCG,0.332,0.35,-0.456,-0.0766,0.875,2.98,4.39,5.94,4.5,6.32,2.27,3.04,0.811,1.2,1.24,-0.131,-0.487,0.239,0.383,0.817
CATACAGGGTCAGCTAGGCCAGTGTAGGGACGGC,4.16,2.82,-0.158,1.81,0.182,4.09,2.96,2.97,0.501,2.32,1.02,2.44,0.598,0.349,1.32,1.78,-0.247,3.02,-0.155,3.98
TCAAATAGGTAATACAGGTGAAAGTCGGCATCTA,0.834,1.29,0.418,0.892,0.0118,2.04,1.14,2.72,4.16,3.5,3.6,2.94,1.25,1.14,0.815,0.771,0.46,0.82,1.66,0.777
ACATGTAGGTTAGCTGGGGTCATTCAGACTAGGC,5.12,5.55,2.93,4.9,1.56,4.85,4.21,4.58,1.87,3.39,5.83,4.97,2.39,2.35,6.39,6.77,5.5,6.23,2.18,3.1
GCAGACAGGTGAAACGCAGCTAACTCAGGGTGGC,-0.722,-0.436,-0.887,-0.728,-1.13,0.359,0.371,-0.353,-0.974,-0.585,0.771,0.278,-1.29,-0.6,-1.08,-0.921,-0.971,-0.616,-1.12,0.0872
ACTATTAGTCGAGACGAGGGCAACCGATAGGTTG,-0.123,-0.246,-0.369,-0.122,-0.111,0.186,0.668,0.119,0.0913,0.381,-0.021,0.553,0.32,-0.276,0.0526,0.376,0.101,0.238,-0.112,0.812

# From the supplement of paper PMC6555819
